The panel holds about 83,000 compounds, 20% with a hit somewhere; the sample as a whole holds those more often.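 The test compound was applied at a single concentration to cells in 96-well plates for 48 hours, and percent growth was recorded.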 Unmarked numbers belong to inactive results. Activity calls are given as the source filed them. Rule for the calls: active = growth percent below 10; inactive = the rest.
What follows are molecules tested on MDA-MB-468 breast (assay: NCI-60 one-dose screen, 48 h (100 = growth as untreated, 0 = no growth, -100 = all killed)). Conditions: 10 µM unless noted.

Compound | growth
COc1c(B(O)O)cccc1-c1nc2ccc3[nH]ncc3c2c2c1C1CCC2C1 (configuration not stated) | 89.9%
CN(C)c1nc(-c2cccs2)n2nc(-c3ccco3)cc2n1 | 7.52% (active)
Cc1ccc(S(=O)(=O)NC(=O)n2cc(-c3ccncc3)c(-c3ccc(Cl)c(O)c3)n2)cc1 | 101%
Cc1ccc(-c2nc(/C=N/Nc3cc(C)nc4ccc(Br)cc34)c(C)o2)cc1 | -89% (active)
CC(C)CCSc1nc(-c2ccc(F)cc2)c(C#N)c(N2CCN(C)CC2)n1 | 98.3%
CC[C@H](CC[C@@H](C)[C@H]1CC[C@H]2[C@@H]3/C(=C/c4cccnc4)C(=O)C4=CC(=O)CC[C@]4(C)[C@H]3CC[C@]12C)C(C)C | 97%
COc1ccc2c(c1)/C(=C\c1sc(=S)[nH]c1O)C(C(=O)O)=N2 | 98.2%
C=C1C(=O)O[C@H]2[C@H]1CC/C(COC(=O)/C=C/C(=O)NCc1ccc(Cn3c(=O)sn(-c4ccccc4)c3=O)cc1)=C\CC[C@@]1(C)O[C@@H]21 | -43.4% (active)
O=C(/C=C/c1cc2ccccc2[nH]c1=O)c1ccc(Cl)cc1 | 15.4%
NC(N)=NS(=O)(=O)c1ccc(N=Nc2c(N)nn(-c3ccc([N+](=O)[O-])cc3[N+](=O)[O-])c2N)cc1 | 106%
ClC(Cl)c1nc(-c2cccs2)n2nc(-c3ccccc3)cc2n1 | -56.4% (active)
CC/C(=C(\c1ccc(O)cc1)c1ccc(OCCN(C)CCN(C)C(=O)CCC(=O)c2c(C)[nH]c(/C=C3\N=C(c4ccc[nH]4)C=C3OC)c2C)cc1)c1ccccc1 | 65.9%

— PubChem BioAssay (NCI)
